Hit rate of the full screen: of about 48,000 compounds, about 13,000 (27%) showed an effect of 50% or more. This is one part of the list.
System: Wolbachia pipientis
Assay: Anti-Wolbachia Cell-Based Screen
Assay type: functional
Design: scale not given: in the data most compounds retested in dose-response had high values
Details: 5 µM

| SMILES | Percent Effect [%] |
| --- | --- |
| O=C(CN1CCCS1(=O)=O)Nc1cccc(COC2CCCCC2)c1 | 13.44 |
| CC1c2ncc(Cn3cccn3)n2CCN1S(C)(=O)=O.O=C(O)C(F)(F)F (centres undefined) | 89.72 |
| CCC(C)NC(=O)c1ccc(NC(=O)CCCn2cncn2)c(C)c1 (centres undefined) | -0.8579 |
| COc1ccc(S(=O)(=O)NC(=O)COC2CCCCC2)cc1C | 99.33 |
| COCCNC(=O)NCc1cc(-c2ccncc2)n(C2CCCC2)n1 | 117.5 |
| CCn1cc(CNc2ccc(F)c(N3CCCS3(=O)=O)c2)cn1 | -13 |
| O=C(c1ccc(O)nc1)N1CCN(C(=O)c2ccc(F)cc2F)CC1 | -4.376 |
| CN(Cc1ccco1)Cc1cnc2n1CCN(S(C)(=O)=O)CC2.O=C(O)C(F)(F)F | 3.882 |
| CCC(C)Nc1ccc(-c2nc(-c3cccc(OC)c3OC)no2)cn1 (centres undefined) | 24.9 |
| COCCOCC(=O)Nc1cccc(CN(C)C(C)=O)c1 | 3.065 |
| Cc1cc(C)n(CC2CCCCN2C(=O)c2cnn(C)c2)n1 (centres undefined) | -4.108 |
| Cc1nc(C)c(C(=O)N2CCc3nc4c(C)csc4c(=O)n3CC2)s1.Cl | 93.57 |
| O=C(O)C(F)(F)F.O=C(O)C(F)(F)F.c1c(CN2CCCC2)nc2n1CCN(CC1CC1)C2 | -6.407 |
| CCC(C)CS(=O)(=O)NC(=O)C1CCC1 (centres undefined) | 4.874 |
| CCC(CC)Cn1ncc(N2CCOCC2)cc1=O | 7.831 |
| NC(=O)NCC1CCCCN1C(=O)c1cccc(Cl)c1 (centres undefined) | 109.7 |
| NCCCC(=O)N1CCC2(CC1)CN(C(=O)c1ccc(Cl)cc1)CCO2 | 114.9 |
| Cc1ccc(F)c(OC2(C(=O)O)CCN(C(=O)c3ccccc3)CC2)c1 | -18.21 |
| CC(C)c1nc(C2CCCN2c2ncc(C(N)=O)cc2Cl)no1 (centres undefined) | -26.86 |
| CC(C)(C)C(=O)c1ccsc1NC(=O)CCNC(=O)c1ccco1 | -2.755 |
| Cc1nc(C)n(CC2CN(Cc3cccnc3)Cc3nccn3C2)n1.O=C(O)C(F)(F)F.O=C(O)C(F)(F)F (centres undefined) | 6.866 |
| O=C(CSc1nncs1)N1CCN(Cc2ccc(Cl)s2)CC1 | -21 |
| C[C@H]1CN(CC2CCOCC2)C[C@@]12CCN(Cc1cccnc1)C2=O.O=C(O)C(F)(F)F.O=C(O)C(F)(F)F | 107.6 |
| Cc1cnc(C(=O)N[C@H]2CN(CCS(C)(=O)=O)C[C@@H]2C2CC2)cn1 | 4.986 |
| CCNC(c1ccc(CC)cc1)c1cccnc1 (centres undefined) | 93.88 |
| CC(=O)N1CCCN(C(=O)NCCOc2ccc3c(c2)OCO3)CC1 | 96.11 |
| NC(=O)Cn1c(SCc2noc(-c3ccsc3)n2)nnc1C1CC1 | 7.901 |

| SMILES | Percent Effect [%] |
| --- | --- |
| COc1ccc(OCc2nc(C(=O)N3CC(O)C3)co2)cc1 | -10.13 |
| CC(C)CNc1nccc(-c2cnc3sc(Cl)cn3c2=O)n1 | 98.56 |
| O=C(NCCN1CCCCC1)c1nc(-c2ccc3cc[nH]c3c2)no1 | 1.073 |
| Cc1ccc2cc(C(=O)N3CCCCC3c3nc[nH]n3)ccc2n1 (centres undefined) | -6.785 |
| O=C(Cn1c(=O)n(Cc2ccco2)c2ncccc21)Nc1ccccn1 | -4.791 |
| CC(Cc1cccc(F)c1)C(=O)NS(=O)(=O)c1ccc(F)cc1 (centres undefined) | -6.109 |
| CCCc1nc(N(C)CCc2noc(C(C)C)n2)c2cnn(C)c2n1 | 13.53 |
| Cc1nc(C2CCCN(C(=O)CCCn3ccnc3C)C2)no1 (centres undefined) | -5.463 |
| O=C(CC1CC1)N[C@@H]1CN(C(=O)c2ccsc2)C[C@@H]2CCCO[C@@H]21 | 100.4 |
| COCCn1cc(C(=O)N2CCCC2c2ccncc2)c2ccccc21 (centres undefined) | 12.21 |
| CCC1=N[C@@]2(CC[C@@H]3CN(S(=O)(=O)CC(C)C)C[C@@H]32)C(=O)N1CC1CC1 | 6.599 |
| Cc1nn2cccnc2c1C(=O)NCc1ccnc(OCC2CC2)c1 | 2.843 |
| CCCn1nc(C(=O)N(C)Cc2cnn(C)c2)ccc1=O | 125 |
| Cc1oc(C(=O)O)cc1S(=O)(=O)Nc1ccc(Br)cc1Cl | 96.02 |
| COCCN(Cc1cccs1)C(=O)c1ccc(=O)n(C)c1 | -19.51 |
| O=C(CC1CC1)NCc1cn2c(n1)CN(Cc1nccs1)CC2.O=C(O)C(F)(F)F | 17.65 |
| CC(Cn1cccn1)NCc1csc(-c2ccc3c(c2)OCO3)n1 (centres undefined) | -1.421 |
| N[C@H]1CCCN(C(=O)c2cnc(COc3ccccc3)nc2O)C1 | -11.28 |
| Cc1nc(CCCNC(=O)C2CC(=O)N(C3CCCC3)C2)sc1C (centres undefined) | -46.61 |
| CN(CC1(CO)CCCC1)[C@@H]1c2ccccc2C2(CCNCC2)[C@H]1O | 6.987 |
| CN(Cc1nc(C2CC2)no1)C1CCCN(c2cccnn2)C1 (centres undefined) | -5.639 |
| N[C@H]1CN(C(=O)Cc2ccc(CO)cc2)C[C@@H]1C1CC1 | -4.225 |
| CN(Cc1cn2c(n1)CN(C1CCOC1)CC2)Cc1ccco1.O=C(O)C(F)(F)F.O=C(O)C(F)(F)F (centres undefined) | -12.79 |
| CCc1nc(CN2CCCC(NCc3nnc(C4CC4)n3C)C2)no1 (centres undefined) | 109.6 |
| COCCN(C(=O)c1c[nH]c2ncccc12)C1CCCC1 | 6.84 |
| c1cc(CNc2nnc(Cc3ccsc3)o2)cs1 | -17.73 |
| O=C1CC(c2ccc(C(=O)O)cc2)c2ncn(-c3cccnc3)c2N1 (centres undefined) | -9.053 |
